Measurements as given in the antibiotic and cytotoxicity screens of Wong et al. (2023).
The campaign covered roughly 39,000 compounds. About 1,500 (3.8%) were called active. This is one part of a sample in which actives are shown more often than they occur.

The compounds below were run on HSkMC (human skeletal muscle cells) (assay: cytotoxicity call (relative viability < 0.9)). Settings: 10 µM.

Structure (SMILES)	cytotoxicity call
COc1cccc(S(=O)(=O)Nc2ccc3c(c2)[C@H]2C[C@H](CC(=O)NCCc4ccccc4)O[C@H](CO)[C@H]2O3)c1	inactive
CC1(C)OC2CC3C4CCC5=CC(=O)CCC5(C)C4(F)C(O)CC3(C)C2(C(=O)CCl)O1 (stereo unspecified)	inactive
Cc1ccc2nc([C@H](N)C(C)C)[nH]c2c1	inactive
C[C@@H]1CN([C@@H](C)CO)C(=O)c2cccc(NS(=O)(=O)c3cn(C)cn3)c2O[C@@H]1CN(C)S(=O)(=O)c1ccc(Cl)cc1	inactive
C[C@@H]1CN([C@@H](C)CO)C(=O)c2cc(NC(=O)Nc3ccc(C(F)(F)F)cc3)ccc2O[C@@H](C)CCCCO[C@@H]1CN(C)S(=O)(=O)c1cn(C)cn1	inactive
C[C@@H]1CCCCO[C@@H](CN(C)Cc2ccc3c(c2)OCO3)[C@@H](C)CN([C@H](C)CO)C(=O)c2cc(NS(=O)(=O)c3ccc(Cl)cc3)ccc2O1	inactive
C[C@H](CO)N1C[C@H](C)[C@H](CN(C)CC2CCCCC2)OCCCC[C@H](C)Oc2ccc(NC(=O)Nc3ccc(C(F)(F)F)cc3)cc2C1=O	active
C[C@@H]1CN([C@H](C)CO)C(=O)c2cc(NC(=O)Nc3ccc(C(F)(F)F)cc3)ccc2O[C@H]1CN(C)Cc1ccccc1	active
CC(C)(C)[S@@](=O)N1Cc2cc(C(=O)N[C@H]3CCN(Cc4ccccc4)C3)nc(-c3cccc(-c4ccncc4)c3)c2[C@H]1CCO	inactive
O=C(C[C@@H]1CC[C@H]2[C@@H](COC[C@H](O)CN2C(=O)Nc2cc(Cl)cc(Cl)c2)O1)N1CCOCC1	inactive
NC(CC(=O)N1CCn2c(nnc2C(F)(F)F)C1)Cc1cc(F)c(F)cc1F.O.O=P(O)(O)O (stereo unspecified)	inactive
COc1ccc(NC(=O)Nc2ccc3c(c2)C(=O)N([C@@H](C)CO)C[C@@H](C)[C@@H](CN(C)C(=O)NC2CCCCC2)OCCCC[C@@H](C)O3)cc1	active
COc1ccc(S(=O)(=O)Nc2cccc3c2O[C@@H](CN(C)S(=O)(=O)c2ccccc2)[C@@H](C)CN([C@H](C)CO)C3=O)cc1	inactive
O=C(CCCN1CCC(O)(c2ccc(Br)cc2)CC1)c1ccc(F)cc1	inactive
C[C@H](CO)N1C[C@H](C)[C@@H](CN(C)S(=O)(=O)c2ccc(Oc3ccccc3)cc2)OCc2cn(nn2)CCCC1=O	inactive
COc1ccc(C#Cc2ccc([C@@H]3[C@H]4CN(S(=O)(=O)c5cn(C)cn5)CCCCN4[C@H]3CO)cc2)cc1	inactive
C[C@@H]1CCCCO[C@H](CN(C)S(=O)(=O)c2cccs2)[C@H](C)CN([C@@H](C)CO)C(=O)c2cc(NC(=O)Cc3ccccc3)ccc2O1	inactive
COc1ccc(cc1)S(=O)(=O)N1CC[C@]2(CC1)CN([C@@H](CO)c1c2c2ccc(cc2n1C)OC)C(=O)CN(C)C	inactive
CC[C@H](C)[C@H]1O[C@]2(CC[C@@H]1C)C[C@@H]1C[C@@H](C/C=C(\C)[C@@H](O[C@H]3C[C@H](OC)[C@@H](O[C@H]4C[C@H](OC)[C@@H](O)[C@H](C)O4)[C@H](C)O3)[C@@H](C)/C=C/C=C3\CO[C@@H]4[C@H](O)C(C)=C[C@@H](C(=O)O1)[C@]34O)O2	active
CC(C)NC(=O)Nc1ccc2c(c1)C(=O)N([C@@H](C)CO)C[C@@H](C)[C@@H](CN(C)S(=O)(=O)c1cccs1)O2	inactive
Cc1ccc(S(=O)(=O)N(C)C[C@H]2Oc3ccc(NS(=O)(=O)c4ccc(F)cc4)cc3C(=O)N([C@H](C)CO)C[C@H]2C)cc1	inactive

Structure (SMILES)	cytotoxicity call
C[C@@H]1CCCCO[C@H](CN(C)S(=O)(=O)c2cccs2)[C@@H](C)CN([C@H](C)CO)C(=O)c2cc(NC(=O)CCC(F)(F)F)ccc2O1	inactive
C[C@@H]1CN([C@H](C)CO)C(=O)CCCn2nncc2CO[C@H]1CN(C)C(=O)Nc1cccc(C(F)(F)F)c1	inactive
C[C@H](CO)N1C[C@H](C)[C@@H](CN(C)Cc2ccc(C(F)(F)F)cc2)OCCCC[C@H](C)Oc2ccc(NS(=O)(=O)c3ccc(Cl)cc3)cc2C1=O	active
Cc1ccc(S(=O)(=O)N(C)C[C@H]2Oc3cc(C#Cc4ccncc4)ccc3S(=O)(=O)N([C@H](C)CO)C[C@@H]2C)cc1	inactive
C[C@H]1CN([C@@H](C)CO)C(=O)c2cccc(NC(=O)Nc3ccc(C(F)(F)F)cc3)c2O[C@@H]1CN(C)C(=O)Nc1ccc(F)cc1	inactive
C[C@H]1CCCCO[C@@H](CN(C)CC2CCCCC2)[C@@H](C)CN([C@@H](C)CO)C(=O)c2cc(NC(=O)Nc3ccc4c(c3)OCO4)ccc2O1	active
C[C@@H]1CN([C@@H](C)CO)C(=O)c2cc(NS(C)(=O)=O)ccc2O[C@@H]1CN(C)S(=O)(=O)c1ccc(Cl)cc1	inactive
C[C@@H]1CCCCO[C@H](CN(C)C(=O)Cc2ccccc2)[C@H](C)CN([C@H](C)CO)C(=O)c2cc(NS(=O)(=O)c3ccc(Cl)cc3)ccc2O1	inactive
C[C@@H]1CN([C@H](C)CO)C(=O)c2cc(NC(=O)Nc3cccc4ccccc34)ccc2O[C@@H]1CN(C)C(=O)NC1CCCCC1	inactive
CC(C)[C@@H](CC[C@@H](C)[C@H]1CC[C@H]2[C@@H]3[C@H](O)C[C@H]4C[C@@H](NCCCNCCCCN)CC[C@]4(C)[C@H]3CC[C@]12C)OS(=O)(=O)O	active
C[C@@H]1CCCCO[C@@H](CN(C)C(=O)Nc2cccc3ccccc23)[C@H](C)CN([C@@H](C)CO)C(=O)c2cc(NS(=O)(=O)c3cn(C)cn3)ccc2O1	inactive
C[C@@H]1CN([C@@H](C)CO)C(=O)c2cc(NC(=O)NC3CCCCC3)ccc2O[C@@H](C)CCCCO[C@@H]1CN(C)Cc1ccccc1	inactive
O=C(C[C@@H]1CC=CCC[C@@H](Cc2ccc(F)cc2)C(=O)OC[C@H](Cc2ccccc2)NC1=O)NCCO	inactive
O=C(C[C@H]1CC[C@H]2[C@@H](COC[C@H](O)CN2S(=O)(=O)c2ccccc2)O1)NCCN1CCCCC1	inactive
C[C@@H]1CN([C@@H](C)CO)C(=O)c2cc(NS(=O)(=O)c3ccc(F)cc3)ccc2O[C@H]1CN(C)Cc1ccc(-c2ccccc2)cc1	inactive
CC(=O)OCC(=O)C1(O)CCC2C3CCC4CC(O)CCC4(C)C3C(=O)CC21C (stereo unspecified)	inactive
C[C@H](CO)N1C[C@H](C)[C@H](CN(C)S(=O)(=O)c2ccc(-n3cccn3)cc2)OCc2cn(nn2)CCCC1=O	inactive
C[C@@H]1CN([C@H](C)CO)C(=O)c2cccc(NC(=O)Nc3ccc(F)cc3)c2O[C@@H]1CN(C)C(=O)Nc1ccc(C(F)(F)F)cc1	inactive
C[C@@H]1CN([C@@H](C)CO)S(=O)(=O)c2ccc(C#CCN(C)C)cc2O[C@@H]1CN(C)C(=O)CN(C)C	inactive
Cc1ccc(S(=O)(=O)N(C)C[C@@H]2OCCCC[C@H](C)Oc3ccc(NC(=O)Cc4ccccc4)cc3C(=O)N([C@@H](C)CO)C[C@H]2C)cc1	inactive
C[C@H](CO)N1C[C@H](C)[C@@H](CN(C)CC2CC2)OCCCC[C@H](C)Oc2ccc(NC(=O)Nc3cccc4ccccc34)cc2C1=O	inactive

Structure (SMILES)	cytotoxicity call
C[C@H]1CN([C@@H](C)CO)C(=O)c2cc(NC(=O)Nc3ccc(F)cc3)ccc2O[C@@H]1CN(C)Cc1ccc(C(F)(F)F)cc1	inactive
COC(=O)CCn1ccc(=O)[nH]c1=O	inactive
C[C@@H]1CCCCO[C@H](CN(C)C(=O)Nc2ccc(F)cc2)[C@H](C)CN([C@@H](C)CO)C(=O)c2cc(NC(=O)CCCN(C)C)ccc2O1	inactive
C[C@@H]1CN([C@@H](C)CO)C(=O)c2c(c3ccccc3n2C)-c2ccccc2CO[C@H]1CN(C)Cc1ccccc1C(F)(F)F	active
C[C@H](CO)N1C[C@H](C)[C@H](CN(C)Cc2ccc(Cl)c(Cl)c2)Oc2ccc(NC(=O)Nc3ccc(C(F)(F)F)cc3)cc2C1=O	active
COc1ccc(CN(C)C[C@@H]2Oc3ccc(NC(=O)Nc4cccc5ccccc45)cc3CC(=O)N([C@@H](C)CO)C[C@@H]2C)cc1	active
O=C(CCC(=O)N1CCOCC1)Nc1c(F)c(F)nc(N2CCOCC2)c1F	inactive
C[C@@H]1CN([C@@H](C)CO)C(=O)c2cc(NS(=O)(=O)c3ccc(F)cc3)ccc2O[C@@H](C)CCCCO[C@@H]1CN(C)C(=O)Nc1cccc2ccccc12	inactive
COc1ccc(S(=O)(=O)Nc2ccc3c(c2)C(=O)N([C@@H](C)CO)C[C@H](C)[C@H](CN(C)C(=O)c2ccccc2)OCCCC[C@@H](C)O3)cc1	inactive
COc1ccc(S(=O)(=O)Nc2ccc3c(c2)C(=O)N([C@@H](C)CO)C[C@H](C)[C@H](CN(C)Cc2ccc(-c4ccccc4)cc2)O3)cc1	inactive
C[C@@H]1CCCCO[C@H](CN(C)C(=O)Nc2ccc(C(F)(F)F)cc2)[C@H](C)CN([C@H](C)CO)C(=O)c2cc(N(C)C)ccc2O1	inactive
C[C@H]1CN([C@@H](C)CO)C(=O)Cc2cc(NC(=O)Nc3cc(Cl)cc(Cl)c3)ccc2O[C@H]1CN(C)S(=O)(=O)c1ccc(Cl)cc1	active
COc1ccc(CN(C)C[C@H]2OCCCC[C@@H](C)Oc3ccc(NS(=O)(=O)c4ccc(F)cc4)cc3C(=O)N([C@@H](C)CO)C[C@@H]2C)cc1	inactive
C[C@@H]1CCCCO[C@H](CN(C)Cc2ccc(C(F)(F)F)cc2)[C@@H](C)CN([C@@H](C)CO)C(=O)c2cc(NC(=O)C3CCCCC3)ccc2O1	inactive
CC(=O)Nc1nnc2n1CCS2	inactive
Nc1nc(=O)c2c(CCc3ccc(C(=O)NC(CCC(=O)[O-])C(=O)[O-])cc3)c[nH]c2[nH]1.[Na+].[Na+] (stereo unspecified)	inactive
C[C@@H]1CCCCO[C@@H](CN(C)Cc2ccc(Cl)c(Cl)c2)[C@@H](C)CN([C@@H](C)CO)C(=O)c2cc(NS(=O)(=O)c3ccccc3)ccc2O1	active
CCS(=O)(=O)Nc1ccc2c(c1)C(=O)N(C)[C@@H]1CC[C@H](CC(=O)NCCCN3CCOCC3)O[C@H]1CO2	inactive
COc1ccc(NC(=O)Nc2ccc3c(c2)C(=O)N([C@H](C)CO)C[C@H](C)[C@@H](CN(C)C(=O)NC2CCCCC2)OCCCC[C@@H](C)O3)cc1	inactive
